# Experimental data taken from the supplement of paper PMC6897291.
# Counter-ions that a name gives are not always drawn.
# System: RIVA
# Assay: growth inhibition by drug alone (1 - RLU/untreated control) (fraction); higher = stronger inhibition
# Settings: 10 nM; time (day): 4; 177Lu-lilotomab satetraxetan 0 ug/ml
# Procedure, shortened: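 RIVA or U-2932 cells were left untreated or pretreated for 18 h with a radiolabelled anti-CD37 antibody conjugate (~600 MBq/mg) at 0.5 µg/ml for RIVA or 1 µg/ml for U-2932. The cells were then washed and seeded at 3,000 cells/well on plates pre-printed with the Selleck Cambridge Cancer Compound library, dosed at 10/100 nM for RIVA and 10/1,000 nM for U-2932. From day 3, RealTime-Glo luminescence was read daily after 1 h at 37°C. Growth inhibition was taken as one minus RLU over the mean of the untreated no-drug wells, of which there were 48 per plate.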
row,Structure (SMILES),growth inhibition by drug alone
1,O=C1CN2Cc3c(ccc(Cl)c3Cl)N=C2N1 [Anagrelide],0.0438
2,Cc1cc(Nc2cc(N3CCN(C)CC3)nc(/C=C/c3ccccc3)n2)n[nH]1,-0.286
3,CCc1cc(Nc2nccc(-c3c(-c4ccc(OC)c(C(=O)Nc5c(F)cccc5F)c4)nc4ccccn34)n2)c(OC)cc1N1CCC(N2CCN(S(C)(=O)=O)CC2)CC1,-0.0266
4,O=C1CN2Cc3c(ccc(Cl)c3Cl)N=C2N1 [Anagrelide hydrochloride],0.111
5,O=C(NCCCNc1nc(Nc2cccc(NC(=O)N3CCCC3)c2)ncc1I)c1cccs1,0.272
6,CCC[C@H](NC(=O)/C(C#N)=C/c1cccc(Br)n1)c1ccccc1,-0.0305
7,COc1cc2nc(N3CCCN(C)CC3)nc(NC3CCN(Cc4ccccc4)CC3)c2cc1OC,0.122
8,C#Cc1cccc(Nc2ncnc3cc(OCCOC)c(OCCOC)cc23)c1 [Erlotinib HCl],0.233
9,CN(C)c1ccccc1CN1CCCN(Cc2ccccc2N(C)C)C1c1ccncc1,-0.0402
10,COc1cc2c(NC3CCN(C)CC3)nc(N3CCCN(C)CC3)nc2cc1OCCCN(C)C,-0.195
11,COc1ccc(COc2cc3oc(=O)c4cc(C(C)O)ccc4c3cc2OC)cc1 (stereo not drawn) [Palomid 529],0.0604
12,CO[C@@H](C(=O)N1Cc2[nH]nc(NC(=O)c3ccc(N4CCN(C)CC4)cc3)c2C1)c1ccccc1,-0.0311
13,Cn1cc(C2=C(c3ccc(Cl)cc3Cl)C(=O)NC2=O)c2ccccc21,-0.11
14,CCc1ccc(CCOc2ccc(CC3SC(=O)NC3=O)cc2)nc1 (stereo not drawn) [Pioglitazone (Actos)],-0.212
15,O=C(O)C1(C(=O)O)CCC1.[NH2-].[NH2-].[Pt+2] [Carboplatin],-0.143
16,CS(=O)(=O)c1ccc(C(=O)Nc2ccc(Cl)c(-c3ccccn3)c2)c(Cl)c1 [Vismodegib (GDC-0449)],0.121
17,OCCn1cc(-c2ccc3c(c2)CC/C3=N\O)c(-c2ccncc2)n1,-0.13
18,CC[C@@H]1C(=O)N(C)c2cnc(Nc3ccc(C(=O)NC4CCN(C)CC4)cc3OC)nc2N1C1CCCC1,0.895
19,CC[C@]1(O)C[C@H]2CN(CCc3c([nH]c4ccccc34)[C@@](C(=O)OC)(c3cc4c(cc3OC)N(C=O)[C@H]3[C@@](O)(C(=O)OC)[C@H](OC(C)=O)[C@]5(CC)C=CCN6CC[C@]43[C@@H]65)C2)C1 [Vincristine],0.955
20,CC(C)(C)c1ccc(S(=O)(=O)/C=C/C#N)cc1,-1.37e-05
21,Cc1cn(-c2cc(NC(=O)c3ccc(C)c(Nc4nccc(-c5cccnc5)n4)c3)cc(C(F)(F)F)c2)cn1 [Nilotinib (AMN-107)],-0.0957
22,CC(C)(C#N)c1cc(Cn2cncn2)cc(C(C)(C)C#N)c1 [Anastrozole],-0.01
23,C=CCn1c(=O)c2cnc(Nc3ccc(N4CCN(C)CC4)cc3)nc2n1-c1cccc(C(C)(C)O)n1,-0.0715
24,Cn1cnc(N)c2ncnc1-2 [3-Methyladenine],-0.00798
25,CCc1c2c(nc3ccc(OC(=O)N4CCC(N5CCCCC5)CC4)cc13)-c1cc3c(c(=O)n1C2)COC(=O)[C@]3(O)CC [Irinotecan HCl Trihydrate (Campto)],-0.159

# Same assay, conditions: 10 nM; time (day): 5; 177Lu-lilotomab satetraxetan 0 ug/ml
row,Structure (SMILES),growth inhibition by drug alone
1,CNCc1ccc(-c2[nH]c3cc(F)cc4c3c2CCNC4=O)cc1,-0.0988
2,O=C(O)c1ccc(-c2c[nH]c3ncc(-c4ccccc4)cc23)cc1C1CCCC1,-0.138
3,CC(=O)c1c(C)c2cnc(Nc3ccc(N4CCNCC4)cn3)nc2n(C2CCCC2)c1=O,-0.148
4,CCN(CC)CCCCNc1ncc2cc(-c3cc(OC)cc(OC)c3)c(NC(=O)NC(C)(C)C)nc2n1,-0.227
5,CCC(C)(C)C(=O)O[C@H]1C[C@@H](C)C=C2C=C[C@H](C)[C@H](CC[C@@H]3C[C@@H](O)CC(=O)O3)[C@H]21 [Simvastatin (Zocor)],-0.225
6,CC[C@H](Nc1ncnc2[nH]cnc12)c1nc2cccc(F)c2c(=O)n1-c1ccccc1,-0.182
7,CC(C=CC(=O)NO)=CC(C)C(=O)c1ccc(N(C)C)cc1 (stereo not drawn) [Trichostatin A (TSA)],-0.0672
8,COc1ccc2c3n(c(=NC(=O)c4cccnc4)nc2c1OC)CCN3,-0.0752
9,NC(=O)c1ccc(-c2nc(-c3ccccn3)c(-c3ccc4c(c3)OCO4)[nH]2)cc1,0.0924
10,CNC(=O)c1cc(Oc2ccc(NC(=O)Nc3ccc(Cl)c(C(F)(F)F)c3)c(F)c2)ccn1 [Regorafenib (BAY 73-4506)],0.0999
11,Cc1cnc(Nc2ccc(OCCN3CCCC3)cc2)nc1Nc1cccc(S(=O)(=O)NC(C)(C)C)c1,-0.322
12,CCOc1ccc(Nc2nc(-c3c(C)nc4ccccn34)cs2)cc1,-0.0241
13,CC(C)C[C@H](NC(=O)[C@H](Cc1ccccc1)NC(=O)c1cnccn1)B(O)O [Bortezomib (Velcade)],0.958
14,O=C1CN2Cc3c(ccc(Cl)c3Cl)N=C2N1 [Anagrelide],-0.0392
15,Cc1cc(Nc2cc(N3CCN(C)CC3)nc(/C=C/c3ccccc3)n2)n[nH]1,-0.318
16,CCc1cc(Nc2nccc(-c3c(-c4ccc(OC)c(C(=O)Nc5c(F)cccc5F)c4)nc4ccccn34)n2)c(OC)cc1N1CCC(N2CCN(S(C)(=O)=O)CC2)CC1,-0.11
17,O=C1CN2Cc3c(ccc(Cl)c3Cl)N=C2N1 [Anagrelide hydrochloride],0.0638
18,O=C(NCCCNc1nc(Nc2cccc(NC(=O)N3CCCC3)c2)ncc1I)c1cccs1,0.262
19,CCC[C@H](NC(=O)/C(C#N)=C/c1cccc(Br)n1)c1ccccc1,-0.179

row,Structure (SMILES),growth inhibition by drug alone
1,COc1cc2nc(N3CCCN(C)CC3)nc(NC3CCN(Cc4ccccc4)CC3)c2cc1OC,0.055
2,C#Cc1cccc(Nc2ncnc3cc(OCCOC)c(OCCOC)cc23)c1 [Erlotinib HCl],0.131
3,CN(C)c1ccccc1CN1CCCN(Cc2ccccc2N(C)C)C1c1ccncc1,-0.0946
4,COc1cc2c(NC3CCN(C)CC3)nc(N3CCCN(C)CC3)nc2cc1OCCCN(C)C,-0.474
5,COc1ccc(COc2cc3oc(=O)c4cc(C(C)O)ccc4c3cc2OC)cc1 (stereo not drawn) [Palomid 529],-0.0136
6,CO[C@@H](C(=O)N1Cc2[nH]nc(NC(=O)c3ccc(N4CCN(C)CC4)cc3)c2C1)c1ccccc1,-0.0917
7,Cn1cc(C2=C(c3ccc(Cl)cc3Cl)C(=O)NC2=O)c2ccccc21,-0.108
8,CCc1ccc(CCOc2ccc(CC3SC(=O)NC3=O)cc2)nc1 (stereo not drawn) [Pioglitazone (Actos)],-0.202
9,O=C(O)C1(C(=O)O)CCC1.[NH2-].[NH2-].[Pt+2] [Carboplatin],-0.162
10,CS(=O)(=O)c1ccc(C(=O)Nc2ccc(Cl)c(-c3ccccn3)c2)c(Cl)c1 [Vismodegib (GDC-0449)],0.101
11,OCCn1cc(-c2ccc3c(c2)CC/C3=N\O)c(-c2ccncc2)n1,-0.183
12,CC[C@@H]1C(=O)N(C)c2cnc(Nc3ccc(C(=O)NC4CCN(C)CC4)cc3OC)nc2N1C1CCCC1,0.9
13,CC[C@]1(O)C[C@H]2CN(CCc3c([nH]c4ccccc34)[C@@](C(=O)OC)(c3cc4c(cc3OC)N(C=O)[C@H]3[C@@](O)(C(=O)OC)[C@H](OC(C)=O)[C@]5(CC)C=CCN6CC[C@]43[C@@H]65)C2)C1 [Vincristine],0.965
14,CC(C)(C)c1ccc(S(=O)(=O)/C=C/C#N)cc1,-0.0516
15,Cc1cn(-c2cc(NC(=O)c3ccc(C)c(Nc4nccc(-c5cccnc5)n4)c3)cc(C(F)(F)F)c2)cn1 [Nilotinib (AMN-107)],-0.159
16,CC(C)(C#N)c1cc(Cn2cncn2)cc(C(C)(C)C#N)c1 [Anastrozole],-0.0521
17,C=CCn1c(=O)c2cnc(Nc3ccc(N4CCN(C)CC4)cc3)nc2n1-c1cccc(C(C)(C)O)n1,-0.175
18,Cn1cnc(N)c2ncnc1-2 [3-Methyladenine],-0.0197
19,CCc1c2c(nc3ccc(OC(=O)N4CCC(N5CCCCC5)CC4)cc13)-c1cc3c(c(=O)n1C2)COC(=O)[C@]3(O)CC [Irinotecan HCl Trihydrate (Campto)],-0.223
